From PubChem BioAssay

These compounds were tested against Albumin (Bos taurus) (UniProt P02769) (assay: compounds binding labelled BSA control protein – biochemical, small-molecule microarray, Alexa647 label, 635/667 nm fluorescence, artefact control for SMM control protein annotation, profiling panel (AID 1118;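 note: score merges 667 nm emission intensity and signal-to-noise per printed compound spot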)). Conditions: BSA-A647 binding, fluorescence 635 nm, higher = more signal.
Albumin (Bos taurus), sequence (P02769 whole entry, looked up): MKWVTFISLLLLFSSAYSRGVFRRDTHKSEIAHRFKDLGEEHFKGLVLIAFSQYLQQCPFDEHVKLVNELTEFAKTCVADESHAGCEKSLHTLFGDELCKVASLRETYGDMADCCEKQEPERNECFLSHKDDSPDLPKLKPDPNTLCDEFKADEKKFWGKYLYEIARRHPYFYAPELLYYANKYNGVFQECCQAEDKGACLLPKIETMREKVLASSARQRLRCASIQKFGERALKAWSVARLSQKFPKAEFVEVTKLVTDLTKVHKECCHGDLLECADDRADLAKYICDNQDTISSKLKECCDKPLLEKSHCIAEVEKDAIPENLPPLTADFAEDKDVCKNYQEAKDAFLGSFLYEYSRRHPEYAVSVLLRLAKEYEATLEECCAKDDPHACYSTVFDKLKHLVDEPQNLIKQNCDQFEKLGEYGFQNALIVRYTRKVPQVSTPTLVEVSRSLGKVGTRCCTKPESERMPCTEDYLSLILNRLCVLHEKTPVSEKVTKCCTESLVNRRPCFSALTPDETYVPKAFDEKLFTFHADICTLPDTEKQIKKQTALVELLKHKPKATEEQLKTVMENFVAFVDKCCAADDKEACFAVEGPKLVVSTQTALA

SMILES | composite z-score
COC(=O)C[C@H]1O[C@@H](CCc2ccccc2)[C@@H](C)[C@@H]1[Si](C)(C)c1ccc(OC)cc1 | -0.932
CC(=CC1CCCCC1)[C@@H](NC(=O)c1cccnc1)c1ccc(-c2ccccc2)cc1 | 0.513
[N-]=[N+]=Nc1ccccc1C[C@]1(C(=O)NCC(O)CO)N=C(c2ccc(OCCCO)cc2)O[C@H]1c1ccccc1 (stereo not given in full) | 0.927
COCC(=C=CC[C@H](O)c1cccc(OCCO)c1)CCO | 0.663
COC(=O)[C@H](Cc1ccccc1)N[C@H](/C=C/C1CC1)[C@@H](O)Cc1ccccc1 | -0.115
C=CCOC(=O)[C@H]1[C@@H]2C(=O)O[C@@H](c3ccccc3)[C@@H](c3ccccc3)N2[C@@H](c2ccc(OCCOC(=O)[C@@H]3C[C@@H]4C(=O)N5CCC[C@H]5C(=O)N4[C@@H]3c3cccc(OCCO)c3)cc2)[C@]12C(=O)Nc1ccc(I)cc12 | -0.656
COCC(=C=CC[C@@H](O)c1ccc(OCCO)cc1)C[C@@H](O)c1ccccn1 | 0.762
COc1ccc([Si](C)(C)[C@@H]2[C@@H](CCO)O[C@]3(C(=O)N(Cc4cccc(N5CCOC5=O)c4)c4ccccc43)[C@H]2C)cc1 | 0.757
[N-]=[N+]=Nc1ccccc1[C@H]1OC(c2ccc(OCCCO)cc2)=N[C@@]1(Cc1ccccc1)C(=O)N1CCOCC1 | 1.05
CN1C(=O)C2C=CC(C(O)C=Cc3ccc([N+](=O)[O-])cc3)N(Nc3ccccc3)C2C1=O (stereo not given) | 0.988
C#CCOc1ccc(C[C@@H](C(=O)OC)N(CC#C)[C@@H](/C=C/C2CC2)[C@H](O)Cc2ccccc2)cc1 | -0.485
O=C(NCc1ccccc1)[C@@H]1c2ccccc2C(=O)N(C2Cc3ccccc3C2)[C@H]1c1ccc(CO)cc1 | 0.0732
COC(=O)c1c2oc(c1C(=O)OC)C(=O)NC1(CCCCC1)c1cn(nn1)C[C@H](Cc1ccccc1)NC(=O)N[C@H](CO)CC2 | 0.692
CCCCCCc1nc(-c2ccc(-c3ccc(Cl)c(Cl)c3)o2)cc2c1[Si](C(C)C)(C(C)C)O[C@H]2c1ccccc1 | 0.108
COCCOC(=O)N1C(=O)[C@@]2(c3cc(C#CC4(O)CCCCCC4)ccc31)[C@H](C(=O)Nc1nc3ccccc3s1)[C@H]1C(=O)O[C@H](c3ccccc3)[C@H](c3ccccc3)N1[C@@H]2c1ccc(OCCO)cc1 | 0.345
COC(=O)[C@@]1(Cc2ccc(OC)cc2)[C@H]2c3cc(C(=O)N4CCCC4)n(CCCNc4ncc(C(F)(F)F)cc4Cl)c3C[C@H]2CN1C(=O)c1ccccc1 | 0.978
COC(=O)[C@@]1(Cc2ccc(OC)cc2)[C@H]2c3cc(C(=O)N4CCCC4)n(CCc4ccc(O)c(O)c4)c3C[C@H]2CN1C(=O)c1ccccc1 | 0.881
Cc1c(NC(=O)/C(C#N)=C/c2cccc([N+](=O)[O-])c2)c(=O)n(-c2ccccc2)n1C | 0.48

SMILES | composite z-score
C[N+](C)(C)CCCC[C@@H]1NC(=O)[C@@H]2C[C@H](C(=O)NCCCCCCNC(=O)CS)[C@H](c3ccc(O)cc3)N2C1=O | 0.303
COC(=O)[C@@]1(Cc2ccccc2)[C@H]2c3cc(C(=O)N4CCCC4)n(Cc4ccc(O)c(OC)c4)c3C[C@H]2CN1C(=O)c1ccccc1 | 0.638
O=C1O[C@@H](c2ccccc2)[C@@H](c2ccccc2)N2[C@@H](c3ccccc3OCCO)[C@]3(C(=O)Nc4ccccc43)[C@@H](C(=O)O)[C@H]12 | 0.858
CCCNC(=O)[C@@H]1c2ccccc2C(=O)N(Cc2ccccc2OC)[C@H]1c1ccc(CO)cc1 | 0.735
CC[C@@H]1C=C(C(=O)O)[C@H](c2ccc(C)cc2)N1S(=O)(=O)c1ccc(C)cc1 | 0.74
O=C1O[C@H](c2ccccc2)[C@H](c2ccccc2)N2[C@H]1[C@@H](C(=O)NC[C@H](O)c1ccccc1)[C@]1(C(=O)Nc3ccccc31)[C@H]2c1ccc(O)cc1 | 0.626
Cc1ccc(S[C@]2(C(=O)NCC(C)C)CC(=O)N(Cc3cc(C(F)(F)F)cc(C(F)(F)F)c3)[C@@H]2c2ccc(CO)cc2)cc1 | 0.539
COCCOC(=O)N1C(=O)[C@@]2(c3cc(C#CC4=CCCCC4)ccc31)[C@H](c1ccc(OCCO)cc1)N1[C@H](c3ccccc3)[C@H](c3ccccc3)OC(=O)[C@H]1[C@@H]2C(=O)N1CCc2cc(OC)c(OC)cc2C1 | 0.134
COc1ccccc1CN1C(=O)c2ccccc2[C@@H](C(=O)NCc2ccccc2)[C@@H]1c1ccc(CO)cc1 | 0.431
COCCOC(=O)N1C(=O)[C@@]2(c3ccccc31)[C@H](C(N)=O)[C@H]1C(=O)O[C@H](c3ccccc3)[C@H](c3ccccc3)N1[C@@H]2c1ccc(O)cc1 | 0.737
C=C(/C(=C/C[C@H](OC(C)=O)c1ccc(OCCO)cc1)c1cc(C(=O)OC)ccc1OC)C(C)C | 0.322
COCCCNC(=O)[C@@]1(Sc2ccc(C)cc2)CC(=O)N(Cc2ccccc2Cl)[C@@H]1c1ccc(CO)cc1 | 0.71
O=C(O)[C@H](Cc1ccccc1)n1cc(-c2ccccc2)nn1 | 0.0644
CC(C)[Si](C#CCCCC#N)(Oc1ccccc1Br)C(C)C | 0.435
C=CC1c2cc(O)c(OC)cc2CCN1Cc1cccc(OC(F)(F)F)c1 (stereo not given) | 0.971
O=C1OCCC=C[C@H]2OC34C=CCN(Cn5nnc6ccccc65)C(=O)[C@H]3N(CCO)C(=O)[C@@H]4C12 (stereo not given in full) | 0.995
CC(C)[Si](C#C[Si](C(C)C)(C(C)C)C(C)C)(O[C@H](C)c1cn(Cc2ccccc2)nn1)C(C)C | 0.551
